# Test results published in ChEMBL document CHEMBL3988442, “University of Dundee, Small-Polar-MMV Screening Library” (2021).
# Screen size: about 48,000 compounds; about 13,000 (27%) showed an effect of 50% or more. The list shows a part of the results.
# System: Wolbachia pipientis
# Assay: Anti-Wolbachia Cell-Based Screen
# Type: functional
# Set-up: scale not given: in the data most compounds retested in dose-response had high values
# Settings: 5 µM
row,SMILES,Percent Effect [%]
1,Cc1nnc(NC(=O)NCc2ccoc2)s1,74.81
2,COCCO[C@H]1CCN(c2cc(OC)ncn2)[C@H]1Cc1ccncc1,-8.224
3,CN(Cc1cc(Br)cn1C)C(=O)c1ccsc1,-18.58
4,COCc1nn(C(C)C)c2c1CCN(Cc1cccs1)C2.O=C(O)C(F)(F)F,0.7419
5,NC(=O)CC1CCN(C(=O)CCOc2ccc(Cl)cc2)CC1,-10.96
6,CCN(CC)C(=O)c1ccc(CNc2ncc(C#N)cc2Cl)cc1,2.172
7,COC(=O)C1CN(Cc2cc(F)ccc2Br)CCO1 (configuration not stated),-7.364
8,Cc1noc(C)c1CN1CCOCC12CCN(c1ncccn1)CC2.O=C(O)C(F)(F)F,113.5
9,COC(=O)c1cc(NC(=O)CCc2cscn2)ccc1C,-13.27
10,O=C(COC1CCCC1)N1C[C@@H]2COC[C@]2(COc2cccnc2)C1.O=C(O)C(F)(F)F,91.64
11,Cc1ncsc1CCC(=O)NC1CCN(c2ncccc2C#N)CC1,5.658
12,COCc1cccc(CNc2cnn(C(C)(C)C)c(=O)c2Cl)c1,-38.78
13,O=S(=O)(N[C@H]1CC[C@H]1NC1Cc2ccccc2C1)c1cccnc1,1.504
14,O=c1cc(-c2cc(O)cc(CCC3CCCCN3)c2)cc[nH]1 (configuration not stated),29.58
15,NC(=O)C1CCCCN1C(=O)c1ccc(Br)s1 (configuration not stated),11.69
16,Cc1noc(C)c1CN(C)C(=O)C1CCCCN1CC(C)C (configuration not stated),0.6295
17,O=C(c1ccc(=O)[nH]n1)N1CCCC1CCc1ccccc1 (configuration not stated),-7.859
18,CCn1nc(C)cc1C(=O)N1C[C@@H]2C[C@@H](c3noc(C)n3)O[C@@H]2C1,118.5
19,COc1c(F)cccc1C(=O)N(C)Cc1nc(-c2ccccn2)no1,-5.196
20,CC(C)Cc1nc(CN(C)CCOc2ccc(F)cc2)no1,5.016
21,CN(CCO)c1ncc(-c2ccc(NC(=O)[C@@H]3CCCCN3)cc2)cn1,112.4
22,COc1cccc(-c2cc(NCC(=O)O)nc3[nH]ccc23)n1,-3.915
23,CC(C)c1cc(NCC2(Cn3cccn3)CC2)nc(N)n1,7.043
24,Cc1ccsc1CN(CCCN(C)C)Cc1ccccn1,97.01
25,CN(C)CCNc1c(-c2ccccc2)c(=O)c1=O,102.6
26,CCn1ccnc1C1CCN(C(=O)C(O)c2ccc(Cl)cc2)CC1 (configuration not stated),-5.147

row,SMILES,Percent Effect [%]
1,Cc1noc(C)c1CCC(=O)N1CCCC(n2ccnc2C)C1 (configuration not stated),-0.2444
2,CCCn1cc(C(=O)N[C@H]2CC[C@H](n3cnnc3)CC2)c(C)n1,-5.85
3,CCCSCC(=O)NCc1cccc(CN(C)CC)c1,105
4,Cc1ncsc1C(=O)N(Cc1cccnc1)C1CC1,11.29
5,Cc1nc[nH]c1CN1CCC(CNC(=O)c2cccc3cnccc23)C1 (configuration not stated),-8.641
6,Cc1sc(Br)cc1S(=O)(=O)NCCN.Cl,-12.99
7,O=C(CNC(=O)N1CCc2c([nH]c3ccc(Cl)cc23)C1)N1CCOCC1,10.93
8,Cc1nccn1-c1cc(CNC(=O)C2CCC(=O)NC2)ccn1 (configuration not stated),-12.56
9,CCCc1cc(C(=O)N2CCC3(CC2)CN(CCN(C)C)C(=O)O3)no1,-10.71
10,O=C(CN1CCN(c2ncnc3cccc(F)c23)CC1)N1CCCC1,6.401
11,Cc1ccc(CN(C(=O)c2cccc(NC(N)=O)c2)C2CC2)o1,-0.2723
12,Cn1nnc2c1CCN(S(C)(=O)=O)C2COCc1ccccc1 (configuration not stated),-3.39
13,N#Cc1nccnc1N1CCC(OCCCc2ccccc2)C1 (configuration not stated),1.367
14,c1ccc2c(NCC3(N4CCOCC4)CCSC3)ncnc2c1 (configuration not stated),-37.37
15,CCc1nc2c(N3CCCC(c4nccn4CCOC)C3)ncnc2o1 (configuration not stated),-3.273
16,CC(NCCCn1cccn1)c1ccc(N2CCCS2(=O)=O)cc1 (configuration not stated),-2.983
17,CC(C)Oc1cc(N2CCCC(O)C2)nc(N)n1 (configuration not stated),-24.67
18,CCOC(=O)[C@H]1[C@@H](O)C(=O)N(C)C12CCN(C(=O)c1ccccc1)CC2,113.3
19,Cc1ccc(O)c(C(=O)N2CCCC2c2nncn2CC(C)C)c1 (configuration not stated),-6.935
20,O=C(NCCNCC1CNc2ccnn2C1)c1ccc(F)cc1 (configuration not stated),-19.45
21,Cc1csc(C(=O)NCCn2nc(-n3cncn3)ccc2=O)c1,104.4
22,Cc1cc(N[C@H]2CCCN(Cc3ccccc3)C2)n2nc(C)cc2n1,-7.34
23,CCS(=O)(=O)N1CCC2(CN(c3cc(OC)ncn3)C2)C1,-9.777
24,Cc1cc(OCC(=O)NS(=O)(=O)c2c(C)noc2C)ccc1Cl,-5.411
25,Cc1cccnc1NCCNc1cc(C(C)C)nc2ccnn12,101.8
26,CCCN(CC)C(=O)c1nc2c(n1C)CCN(Cc1ccccc1)C2,-8.908

row,SMILES,Percent Effect [%]
1,O=C(O)c1cc(S(=O)(=O)Nc2ccc(Cl)cc2)cc2c1OCCO2,-1.351
2,Cn1nc(Cn2cccn2)c2c1CN(C1CCOC1)C2.O=C(O)C(F)(F)F (configuration not stated),-10.84
3,COc1ccc(Br)cc1SCCCS(C)(=O)=O,100.1
4,COCC(=O)Nc1ccc(Sc2nncn2C)c(Cl)c1,2.363
5,Cn1cc(C#N)cc1C(=O)NC1(C#N)CCSCC1,-2.619
6,COc1ccc(-c2noc(CN3CC(n4cc(C)cn4)C3)n2)cc1,101.6
7,CS(=O)(=O)N[C@H]1COC[C@@H]2CN(Cc3ccco3)C[C@@H]21,102.8
8,CCN1CCN(C(=O)c2ccc(OC)nn2)c2ccccc21,6.209
9,N#Cc1ccc(OCCCN2CCc3cncnc3C2)cc1,-6.561
10,CN1CCOC(C(=O)Nc2ccc3c(c2)nc(C2CC2)n3C)C1 (configuration not stated),-8.812
11,Cc1cnc(C)c(-c2cc(O)c3c(c2)CN(Cc2nccs2)CCO3)n1,17.73
12,COC[C@@H]1CCCN1C(=O)c1cc(-c2ccc(OC)cc2)n[nH]1,-15.89
13,CCCOC(=O)C(C)Sc1nnnn1C1CCOCC1 (configuration not stated),-23.26
14,NC(=O)C(CNC(=O)CCc1ccsc1)Cc1ccc(F)cc1 (configuration not stated),115.1
15,COc1cc(C)sc1C(=O)N1CC(c2cccnc2)C1,-11.08
16,COCCOc1ccnc(-c2noc([C@@H]3CCCN3C)n2)c1,-6.49
17,Cn1cnnc1SCC(=O)N1C[C@H]2CC[C@@H]1CN(Cc1cccnc1)C2,-4.246
18,CCN1Cc2nc(OC)c(CNC(=O)C3CCCN(C)C3)cc2C1=O (configuration not stated),93.23
19,CCc1nc2n(n1)CC(NCc1cn(C)nc1-c1cccnc1)CC2 (configuration not stated),-2.892
20,CN1C[C@H](O)[C@]2(CCN(C(=O)COc3ccccc3)C2)S1(=O)=O,115.7
21,Cc1cccc(CN(Cc2ccccc2)Cc2nccs2)n1,-3.089
22,CS(=O)(=O)CCCOc1cccc(-n2ccnc2)c1,0.659
23,O=C(O)C(F)(F)F.O=C([C@H]1C[C@@H]2[C@@H](C1)OCCN2CC1CC1)N1CCCC1,-8.225
24,CCc1nc(CN2CCN(C(=O)COCc3ccccc3)CC2)no1,16.69
25,O=C(O)c1ccccc1-c1ccc(CN2CCC(CO)C2)cn1 (configuration not stated),95.58
26,COc1ccc(CCNC(=O)NCC(O)c2cccc(F)c2)cc1 (configuration not stated),127.5

row,SMILES,Percent Effect [%]
1,O=c1[nH]c2c(c(=O)n1C1CCCCC1)CCC2Nc1ccccc1 (configuration not stated),-8.343
2,Cc1[nH]ccc1C(=O)N(Cc1ccc(O)cc1)CC1CC1,16.53
3,CCN(CCS(=O)(=O)CC)CC1CCCO1 (configuration not stated),2.463
4,CC(=O)N[C@@H]1C[C@H](Cc2ccccc2)O[C@H](c2ccc(C(=O)O)cc2)C1,-2.466
5,Cc1nc(CC(C)C)sc1C(=O)N1CCC1,-0.1519
6,CCCc1nc(NC2(COC)CCCC2)c2cnn(C)c2n1,85.47
7,CC(=O)NCC1CCN(C(=O)NCCc2ccc3c(c2)OCO3)CC1,-2.588
8,Cn1c(C2CC2)nc2c1CCN(CCOc1ccc(C#N)cc1)C2,-1.848
9,CC(=O)Nc1nc(C(=O)N2CCCCC2Cn2cccn2)cs1 (configuration not stated),109.7
10,O=C(O)c1cc(S(=O)(=O)Nc2cc(F)ccc2F)cc2c1OCCO2,0.9161
11,Cc1nc(Cn2c3c(ccc2=O)CC(NC(C)C)CC3)cs1.O=C(O)C(F)(F)F.O=C(O)C(F)(F)F (configuration not stated),95.6
12,Cc1nc(CN2CCCC(c3cnccn3)C2)cs1 (configuration not stated),124.4
13,COc1ccc(CC(=O)NCCCc2nnc3nc(C)cc(C)n23)cc1,140.8
14,O=C(c1cc(-c2cn[nH]c2)nc2ccc(F)cc12)N1CCSCC1,9.042
15,Cn1cccc1C(=O)NCc1cn2c(n1)CN(CC1CCOC1)CC2 (configuration not stated),-25.14
16,O=C(CCc1ccc(-n2cnnn2)cc1)Nc1nncs1,117.3
17,COc1ccc(OC)c(CNCc2c(C)nc3sc(C)cn23)c1,17.49
18,CCN1CC[C@@]2(C(=O)N3CCOCC3)CCN(C(=O)NC)CC[C@@H]12.O=C(O)C(F)(F)F,-38.24
19,Cc1nc(NS(=O)(=O)c2cc(C)c(Br)cc2C)no1,12.58
20,O=C(N[C@@H]1CN(Cc2cccc3[nH]ccc23)C[C@H]1O)c1cscn1,113.8
21,Cc1ccc(NC2CCCN(CCCc3ccccc3)C2)nn1 (configuration not stated),90.19
22,N#Cc1cccc(CN2CC[C@@H]3CO[C@@H](CN4CCCC4)[C@@H]3C2)c1.O=C(O)C(F)(F)F.O=C(O)C(F)(F)F,-0.4401
23,CCCN(CCc1ccccn1)C(=O)Cn1cc(C)cn1,98.5
24,CC1(C)[C@H]2CC=C(CN3CCCn4nc(C(=O)NCCO)cc4C3)[C@@H]1C2,10.58
